{
  "source": "PubChem BioAssay (NCI)",
  "assay_in_all_cases": "NCI-60 one-dose screen, 48 h (100 = growth as untreated, 0 = no growth, -100 = all killed)",
  "key": {"[1]": {"tested_on": "SR leukemia"}, "[2]": {"tested_on": "RPMI-8226 leukemia"}, "[3]": {"tested_on": "OVCAR-8 ovarian"}, "[4]": {"tested_on": "OVCAR-5 ovarian"}, "[5]": {"tested_on": "OVCAR-4 ovarian"}, "[6]": {"tested_on": "SK-OV-3 ovarian"}, "[7]": {"tested_on": "IGROV1 ovarian"}, "[8]": {"tested_on": "OVCAR-3 ovarian"}, "[9]": {"tested_on": "HS 578T breast"}, "[10]": {"tested_on": "NCI/ADR-RES ovarian"}},
  "note": "Several values for one entry are separate records, joined by “and”; a condition that tells them apart may be missing. Identical values can stand only once. About 83,000 compounds went through this panel and 20% of them were active in at least one assay; those are over-represented in the sample as a whole.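 Interpretation: 100, growth as untreated; towards 0, rising growth inhibition; 0, no net growth; 0 to -100, cell death. Compounds scoring below 10 were considered active.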 A number with no mark means an inactive call. Activity calls are given as the source filed them.",
  "data": [
    {"smiles": "O=S1(=O)CC(Br)C(Br)C1", "note": "(configuration not stated)", "values": [
      {"measurement": "growth", "setting": "[1]; 10 µM unless noted", "value": 53.6, "unit": "%"},
      {"measurement": "growth", "setting": "[2]; 10 µM unless noted", "value": "85.5% and 82.5%"},
      {"measurement": "growth", "setting": "[3]; 10 µM unless noted", "value": "62.7% and 88.9%"},
      {"measurement": "growth", "setting": "[4]; 10 µM unless noted", "value": "96.4% and 108%"},
      {"measurement": "growth", "setting": "[5]; 10 µM unless noted", "value": "63.1% and 96%"},
      {"measurement": "growth", "setting": "[6]; 10 µM unless noted", "value": "105% and 110%"},
      {"measurement": "growth", "setting": "[7]; 10 µM unless noted", "value": "90.1% and 59%"},
      {"measurement": "growth", "setting": "[8]; 10 µM unless noted", "value": "50.3% and 75.7%"},
      {"measurement": "growth", "setting": "[9]; 10 µM unless noted", "value": "91.4% and 89.7%"},
      {"measurement": "growth", "setting": "[10]; 10 µM unless noted", "value": "68.5% and 110%"}
    ]},
    {"smiles": "CCCCCCCCCCCCCCCc1ccc(Cl)c(O)c1Cl", "note": "(tested in a mixture with another compound)", "values": [
      {"measurement": "growth", "setting": "[1]; 0.25 µM", "value": "4.53% (active)"},
      {"measurement": "growth", "setting": "[1]; 10 µM", "value": 79.6, "unit": "%"},
      {"measurement": "growth", "setting": "[2]; 10 µM unless noted", "value": "29.8% [0.25 µM]"},
      {"measurement": "growth", "setting": "[3]; 0.25 µM", "value": 36, "unit": "%"},
      {"measurement": "growth", "setting": "[3]; 10 µM", "value": 92.2, "unit": "%"},
      {"measurement": "growth", "setting": "[4]; 0.25 µM", "value": 78.5, "unit": "%"},
      {"measurement": "growth", "setting": "[4]; 10 µM", "value": 106, "unit": "%"},
      {"measurement": "growth", "setting": "[5]; 0.25 µM", "value": 65, "unit": "%"},
      {"measurement": "growth", "setting": "[5]; 10 µM", "value": 115, "unit": "%"},
      {"measurement": "growth", "setting": "[6]; 0.25 µM", "value": 53.5, "unit": "%"},
      {"measurement": "growth", "setting": "[6]; 10 µM", "value": 111, "unit": "%"},
      {"measurement": "growth", "setting": "[7]; 0.25 µM", "value": 28.7, "unit": "%"},
      {"measurement": "growth", "setting": "[7]; 10 µM", "value": 97.4, "unit": "%"},
      {"measurement": "growth", "setting": "[8]; 0.25 µM", "value": 65.3, "unit": "%"},
      {"measurement": "growth", "setting": "[8]; 10 µM", "value": 112, "unit": "%"},
      {"measurement": "growth", "setting": "[10]; 0.25 µM", "value": 94.8, "unit": "%"},
      {"measurement": "growth", "setting": "[10]; 10 µM", "value": 96.5, "unit": "%"}
    ]},
    {"smiles": "CC12CCC(CC1)C(C)(C)O2", "values": [
      {"measurement": "growth", "setting": "[1]; 10 µM unless noted", "value": 88.8, "unit": "%"},
      {"measurement": "growth", "setting": "[2]; 10 µM unless noted", "value": 103, "unit": "%"},
      {"measurement": "growth", "setting": "[3]; 10 µM unless noted", "value": 111, "unit": "%"},
      {"measurement": "growth", "setting": "[4]; 10 µM unless noted", "value": 94.3, "unit": "%"},
      {"measurement": "growth", "setting": "[5]; 10 µM unless noted", "value": 113, "unit": "%"},
      {"measurement": "growth", "setting": "[6]; 10 µM unless noted", "value": 104, "unit": "%"},
      {"measurement": "growth", "setting": "[7]; 10 µM unless noted", "value": 103, "unit": "%"},
      {"measurement": "growth", "setting": "[8]; 10 µM unless noted", "value": 121, "unit": "%"},
      {"measurement": "growth", "setting": "[9]; 10 µM unless noted", "value": 102, "unit": "%"},
      {"measurement": "growth", "setting": "[10]; 10 µM unless noted", "value": 108, "unit": "%"}
    ]},
    {"smiles": "CCOc1ccc2c(S(=O)(=O)O)cccc2c1[N+](=O)[O-]", "values": [
      {"measurement": "growth", "setting": "[1]; 10 µM unless noted", "value": "100% and 94.2%"},
      {"measurement": "growth", "setting": "[2]; 10 µM unless noted", "value": "98.1% and 95.9%"},
      {"measurement": "growth", "setting": "[3]; 10 µM unless noted", "value": "104% and 97.6%"},
      {"measurement": "growth", "setting": "[4]; 10 µM unless noted", "value": "102% and 112%"},
      {"measurement": "growth", "setting": "[5]; 10 µM unless noted", "value": "123% and 109%"},
      {"measurement": "growth", "setting": "[6]; 10 µM unless noted", "value": "102% and 106%"},
      {"measurement": "growth", "setting": "[7]; 10 µM unless noted", "value": "96.3% and 114%"},
      {"measurement": "growth", "setting": "[8]; 10 µM unless noted", "value": "107% and 112%"},
      {"measurement": "growth", "setting": "[9]; 10 µM unless noted", "value": "102% and 94.5%"},
      {"measurement": "growth", "setting": "[10]; 10 µM unless noted", "value": "103% and 106%"}
    ]},
    {"smiles": "O=C(/C=C/c1ccccn1)c1ccccc1O", "values": [
      {"measurement": "growth", "setting": "[1]; 10 µM unless noted", "value": "4.76% (active)"},
      {"measurement": "growth", "setting": "[2]; 10 µM unless noted", "value": "2.44% (active) and -0.787% (active)"},
      {"measurement": "growth", "setting": "[3]; 10 µM unless noted", "value": "54.4% and 84.8%"},
      {"measurement": "growth", "setting": "[4]; 10 µM unless noted", "value": "77.1% and 92.3%"},
      {"measurement": "growth", "setting": "[5]; 10 µM unless noted", "value": "101% and 88.2%"},
      {"measurement": "growth", "setting": "[6]; 10 µM unless noted", "value": "111% and 113%"},
      {"measurement": "growth", "setting": "[7]; 10 µM unless noted", "value": "38.1% and 66.6%"},
      {"measurement": "growth", "setting": "[8]; 10 µM unless noted", "value": "84.4% and 44.9%"},
      {"measurement": "growth", "setting": "[9]; 10 µM unless noted", "value": 87.2, "unit": "%"},
      {"measurement": "growth", "setting": "[10]; 10 µM unless noted", "value": "73.9% and 93.4%"}
    ]},
    {"smiles": "CCC(C)C1(C2CCCC2)NC(=O)NC1=O", "note": "(configuration not stated)", "values": [
      {"measurement": "growth", "setting": "[1]; 10 µM unless noted", "value": 92, "unit": "%"},
      {"measurement": "growth", "setting": "[2]; 10 µM unless noted", "value": "93.9% and 106%"},
      {"measurement": "growth", "setting": "[3]; 10 µM unless noted", "value": "108% and 99.9%"},
      {"measurement": "growth", "setting": "[4]; 10 µM unless noted", "value": "111% and 105%"},
      {"measurement": "growth", "setting": "[5]; 10 µM unless noted", "value": 102, "unit": "%"},
      {"measurement": "growth", "setting": "[6]; 10 µM unless noted", "value": "99.7% and 109%"},
      {"measurement": "growth", "setting": "[7]; 10 µM unless noted", "value": "117% and 119%"},
      {"measurement": "growth", "setting": "[8]; 10 µM unless noted", "value": "106% and 115%"},
      {"measurement": "growth", "setting": "[9]; 10 µM unless noted", "value": "107% and 103%"},
      {"measurement": "growth", "setting": "[10]; 10 µM unless noted", "value": "109% and 104%"}
    ]},
    {"smiles": "O[C@H](c1cc(C(F)(F)F)nc2c(C(F)(F)F)cccc12)[C@@H]1CCCCN1", "values": [
      {"measurement": "growth", "setting": "[1]; 10 µM unless noted", "value": 11.7, "unit": "%"},
      {"measurement": "growth", "setting": "[2]; 10 µM unless noted", "value": "70.1% and 79.2%"},
      {"measurement": "growth", "setting": "[3]; 10 µM unless noted", "value": "80.3% and 64.2%"},
      {"measurement": "growth", "setting": "[4]; 10 µM unless noted", "value": "79.5% and 69.3%"},
      {"measurement": "growth", "setting": "[5]; 10 µM unless noted", "value": "69.7% and 59.8%"},
      {"measurement": "growth", "setting": "[6]; 10 µM unless noted", "value": "79.1% and 74.6%"},
      {"measurement": "growth", "setting": "[7]; 10 µM unless noted", "value": "47.8% and 46.4%"},
      {"measurement": "growth", "setting": "[8]; 10 µM unless noted", "value": "68.1% and 55%"},
      {"measurement": "growth", "setting": "[9]; 10 µM unless noted", "value": "66.3% and 63%"},
      {"measurement": "growth", "setting": "[10]; 10 µM unless noted", "value": "65.7% and 56.1%"}
    ]},
    {"smiles": "O=C(O)c1sccc1O", "values": [
      {"measurement": "growth", "setting": "[1]; 10 µM", "value": 67.7, "unit": "%"},
      {"measurement": "growth", "setting": "[1]; 100 µM", "value": "4.33% (active)"},
      {"measurement": "growth", "setting": "[2]; 10 µM", "value": 71.4, "unit": "%"},
      {"measurement": "growth", "setting": "[2]; 100 µM", "value": 16, "unit": "%"},
      {"measurement": "growth", "setting": "[3]; 10 µM", "value": 82.4, "unit": "%"},
      {"measurement": "growth", "setting": "[3]; 100 µM", "value": 37.8, "unit": "%"},
      {"measurement": "growth", "setting": "[4]; 10 µM", "value": 102, "unit": "%"},
      {"measurement": "growth", "setting": "[4]; 100 µM", "value": 38, "unit": "%"},
      {"measurement": "growth", "setting": "[5]; 10 µM", "value": 76.5, "unit": "%"},
      {"measurement": "growth", "setting": "[5]; 100 µM", "value": 29.9, "unit": "%"},
      {"measurement": "growth", "setting": "[6]; 10 µM", "value": 84.5, "unit": "%"},
      {"measurement": "growth", "setting": "[6]; 100 µM", "value": 80.9, "unit": "%"},
      {"measurement": "growth", "setting": "[7]; 10 µM", "value": 74.7, "unit": "%"},
      {"measurement": "growth", "setting": "[7]; 100 µM", "value": 36, "unit": "%"},
      {"measurement": "growth", "setting": "[8]; 10 µM", "value": 75.1, "unit": "%"},
      {"measurement": "growth", "setting": "[8]; 100 µM", "value": 11.1, "unit": "%"},
      {"measurement": "growth", "setting": "[9]; 10 µM", "value": 65.6, "unit": "%"},
      {"measurement": "growth", "setting": "[9]; 100 µM", "value": 19.5, "unit": "%"},
      {"measurement": "growth", "setting": "[10]; 10 µM", "value": 81.5, "unit": "%"},
      {"measurement": "growth", "setting": "[10]; 100 µM", "value": 36, "unit": "%"}
    ]}
  ]
}
